According to PubChem BioAssay AID1446 (The Scripps Research Institute Molecular Screening Center, 2008):
In all, about 220,000 compounds went through this assay and about 2,400 (1.1%) were called active. The entries come from a sample that favours actives as a whole. A number with no mark means an inactive call.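 The calls were made as follows: active = inhibition above the campaign mean plus 3 SD over all tested compounds (cut at about 24% in these data); inactive = the rest.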

assay: reduced viability of JAK2V617F-dependent Ba/F3 cells, primary screen, JAK2V617F inhibitor project, cell-based, Ba/F3 EpoR-JAK2V617F, luminescence (AID 1446); conditions: ATP luminescence, at 5.6 µM, hits give high values;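 also: cytokine-independent growth of Ba/F3 cells driven by EpoR plus mutant JAK2; 0% = DMSO-treated cells and 100% = JAK inhibitor I control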

Row | Structure (SMILES) | inhibition
1 | Cc1ccc(-c2cc(=O)c3ccc(Cl)cc3[nH]2)cc1 | -3.39%
2 | COc1ccc(Nc2cc(Cl)ccc2C(=O)O)cn1 | -1.48%
3 | CCCCC1S/C(=N/N=C/c2cccs2)NC1=O (stereo not drawn) | 1.12%
4 | C/C(CC(C)C)=N\Oc1nc(C)cc(C)n1 | -2.21%
5 | S=c1[nH]c2ccccc2c2ccccc12 | -1.73%
6 | Cn1cccc1-c1nc2ccccc2n1C | 3.85%
7 | O=C(CCN1CCCCC1)N=Nc1c(O)[nH]c2ccccc12 | 1.24%
8 | CC(C)(C)NC(=O)COC(=O)c1cc(Br)ccc1Cl | -5.58%
9 | Cc1ccc(S(=O)(=O)C2(S(=O)(=O)c3ccc(C)cc3)CCCC2)cc1 | 30.1% (active)
10 | CCN(CC)CCOC(=O)c1ccc(NC(=O)CNC(=O)c2ccccc2)cc1 | 0.68%
11 | COc1ccc(/C=C/CN2CCCC(C(=O)c3cc(F)ccc3F)C2)cc1 (stereo not drawn) | 0%
12 | CCCCN1C(=O)/C(=C(/C#N)C(N)=O)c2ccccc21 | -3.07%
13 | O=C(CC(c1ccccc1)c1cc(Cl)ccc1O)NCCN1CCOCC1 (stereo not drawn) | -3.6%
14 | Cc1nn(-c2ccccc2)c(C)c1NC(=O)CCl | 3.19%
15 | COc1ccc(N(C(=O)c2ccc(C)cc2)S(=O)(=O)c2cccs2)cc1 | 0.51%
16 | Cn1c(=O)c2c(nc(NCCc3ccccc3)n2Cc2ccccc2)n(C)c1=O | 1.54%
17 | COc1ccc(C(=O)NN(C)c2nc(-c3ccccc3)cc(C)c2S(C)(=O)=O)cc1 | 2.15%
18 | O=C(Oc1ccccc1Cl)c1ccc(N2CCOCC2)c([N+](=O)[O-])c1 | 0.46%
19 | C/C(=N\NC(=O)OC(C)(C)C)c1ccc[nH]1 | 1.03%
20 | CCOC(=O)C(C)n1nc(-c2ccccc2)c2ccccc2c1=O (stereo not drawn) | -1.31%
21 | COc1ccc(-c2cc(C(F)(F)F)nc(S(C)(=O)=O)n2)cc1OC | 37.9% (active)

Row | Structure (SMILES) | inhibition
22 | COc1ccc(C)cc1Nc1nc(-c2c(C)[nH]c3ccccc23)cs1 | -2.69%
23 | C#CCOCCOCCOCCNc1nc(N2CCN(C(=O)[C@H](C(C)C)n3cc(CCO)nn3)CC2)nc(N2CCN(C(=O)[C@H]([C@@H](C)CC)n3cc(CCCN=C(N)N)nn3)CC2)n1 | 1.82%
24 | CCC1(C(=O)c2ccccc2)C(c2cccc([N+](=O)[O-])c2)C1(C(=O)OC)C(=O)OC (stereo not drawn) | -2.96%
25 | COc1ccc(Cl)cc1C(=O)NCC#N | -0.27%
26 | Cc1nc(CNS(=O)(=O)c2cc([N+](=O)[O-])ccc2C)cs1 | 0.63%
27 | COc1ccc(N=Nc2ccc(O)c(P(=O)(c3ccccc3)c3ccccc3)c2)cc1 | -0.59%
28 | Cc1ccc(S(=O)(=O)N2CCOCC2)cc1C(=O)OC1CCCCC1=O (stereo not drawn) | 0.06%
29 | CCN1/C(=C/C(=S)Nc2ccccc2)Sc2ccccc21 | -4.02%
30 | COc1cc(OC)c(C(=O)NC2CCCCCC2)cc1OC | 99.6% (active)
31 | Cc1nc2c(ncn2-c2ccccc2)c(=O)n1NC(=O)CN1CCCC1 | -1.07%
32 | CCc1ccc(NC(=O)N2CCN(c3ccccc3)CC2)cc1 | 0.49%
33 | Cn1ccc(=Nc2ccc(NC(=O)c3ccc(N=c4ccn(C)c5ccc([N+](=O)[O-])cc45)cc3)cc2)cc1 | 34.4% (active)
34 | CCCn1c(NC(=O)C23CC4CC(CC(O)(C4)C2)C3)nc2ccccc21 | 53% (active)
35 | CC(=O)c1ccc(N2CCN(S(=O)(=O)c3c(C)[nH]c(=O)[nH]c3=O)CC2)cc1 | 2%
36 | COc1ccc(/C=C2/SC(=O)N(CCCCCC(=O)Nc3ccccc3C(=O)O)C2=S)cc1 | -2.34%
37 | COc1ccc(Nc2oc(-c3ccccc3Cl)nc2C#N)cc1 | 50.8% (active)
38 | COc1cc(OC)nc(S(C)(=O)=O)n1 | -3.65%
39 | CCOC(=O)c1ccc(NC(=O)CSc2ncccn2)cc1 | -1.61%
40 | CN(Cc1ccc2nsnc2c1)Cc1nc(Cc2cccc(F)c2)no1 | 47.5% (active)
41 | COc1ccc(C(=O)Nc2ccc(F)cc2F)cc1 | -3.55%
42 | CC1CCCCN1S(=O)(=O)c1ccc(C(=O)Nc2nnc(-c3cccs3)o2)cc1 (stereo not drawn) | 36.5% (active)

Row | Structure (SMILES) | inhibition
43 | CC(=O)Nc1ccc(Nc2c3ccccc3nc3ccccc23)cc1 | 102% (active)
44 | COCCOC(=O)C1=C(C)NC(=O)CC1c1cc2c(cc1Br)OCO2 (stereo not drawn) | 1.76%
45 | N#C/C=C\Oc1ccc(Cl)cc1N | 28% (active)
46 | COc1ccc(-c2cc(C(=O)NCc3ccco3)no2)cc1OC | -1.88%
47 | C=CCOC(=O)C1=C(C)NC(SCC(=O)OCC)=C(C#N)C1c1ccc(C)cc1 (stereo not drawn) | -0.33%
48 | COc1ccc(NS(=O)(=O)c2ccc(NC(=O)c3ccc(N(C)S(C)(=O)=O)cc3)cc2)cc1 | 22.6%
49 | N/C(=N\OC(=O)Nc1ccccc1)c1ccno1 | 4.88%
50 | COC(=O)c1ccc(Cc2ccccc2)o1 | -0.12%
51 | CC(=O)N1CCN(S(=O)(=O)c2ccc(C)c([N+](=O)[O-])c2)C1C(C)C (stereo not drawn) | -3.14%
52 | O=C(Nc1ccc2c(c1)OCCO2)c1cnccn1 | 0.76%
53 | COc1cc(OC)cc(C(=O)N[C@H](C(=O)Nc2nc3ccccc3[nH]2)C(C)C)c1 | 76.2% (active)
54 | Cc1cccc(NC(=S)NC(=O)c2ccc(Br)o2)c1 | 1.21%
55 | C=CCNc1scc(-c2ccccc2)[n+]1CC=C | -1.89%
56 | CCOc1ccc(S(=O)(=O)Nc2ccc(S(=O)(=O)Nc3cc(OC)ccc3OC)cc2)cc1 | 3.6%
57 | Cc1onc(NC(=O)c2ccc([N+](=O)[O-])o2)c1Br | 2.15%
58 | Cc1ccc(S(=O)(=O)NC(=O)N2CCCC(C)(C)C2)cc1 | -3.44%
59 | COC(=O)N/N=C/c1cn(CCCOc2ccc(C)cc2)c2ccccc12 | -1.96%
60 | COc1ccc2nc(Nc3nc(-c4ccncc4)cs3)sc2c1 | 3.58%
61 | Cc1ccc(S(=O)(=O)N(C)c2ccc(OCC(=O)NC3=NCCS3)cc2)cc1 | 4.42%
62 | COc1ccc2c(Cl)c(C(=O)NCc3ccco3)sc2c1 | -3.38%
63 | COc1ccc(-c2cc(C(F)(F)F)nc(SCC(=O)Nc3ccc4c(c3)OCO4)n2)cc1OC | 2.59%
